Experimental findings from PubChem BioAssay AID651640 (Broad Institute, 2012) are described below.

Where “and” joins values, the source holds several entries; their conditions need not be identical. Identical values can stand only once. In all, about 350,000 compounds went through this assay and about 6,000 (1.7%) were called active. Inconclusive results (about 5%) are left out. This is one part of a sample in which actives are shown more often than they occur. Rule as the data show it: active = CPE inhibition above about 20% (passing the limit was not always enough); inconclusive = no clear call, values can overlap the other calls; tested in BHK-21 cells. A structure can be active in one record and inactive in another.

The nature of this test: protection of cells from dengue 2 killing – plate reader, single concentration, primary screen (AID 651640).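 Also: 0% = median of neutral control wells and 100% = median of positive control wells.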 To be noted: DENV2-infected cells, cytopathic effect rescue, at 9.99 µM, stronger effect = higher value. On the technique in general: Cytopathic effects are the visible damage that an infection or toxin causes in cultured cells.
Consider `C[C@H]1CN([C@@H](C)CO)C(=O)c2cc(Br)cnc2O[C@@H]1CN(C)S(=O)(=O)c1ccc(F)cc1`, for which the CPE inhibition is -4.52% (inactive). For `CO[C@H]1CN(C)C(=O)c2ccc(NC(=O)Nc3c(C)noc3C)cc2OC[C@@H](C)NC[C@H]1C`, the CPE inhibition is 1.98% (inactive). On to `COc1cccc(S(=O)(=O)N[C@H]2CC[C@H](CC(=O)NC3CCC3)O[C@H]2CO)c1`, for which the CPE inhibition was -5.34% (inactive). Consider `COCC(=O)N1[C@H](CO)[C@@H](c2ccccc2)[C@H]1CN(C)C(=O)c1ccncc1`, for which the CPE inhibition was -13.8% (inactive). As for `COc1ccccc1NC(=O)N(C)C[C@H]1Oc2cc(Br)ccc2S(=O)(=O)N([C@H](C)CO)C[C@@H]1C`, the CPE inhibition was 10.7% (inactive) and 3.12% (inactive). Turning to `O=S(=O)(Cc1ccccc1)N1CCCCN2[C@@H](CO)[C@@H](c3ccc(-c4ccc(F)cc4)cc3)[C@@H]2C1`, the CPE inhibition is -23% (inactive).

With `CNC(=O)C[C@@H]1CC[C@@H]2[C@@H](COc3ccc(NC(=O)Cc4cccs4)cc3C(=O)N2C)O1`, the CPE inhibition was -1.22% (inactive).

As to `Cc1cc(C(=O)OCC(=O)N2c3ccccc3NC(=O)C2(C)C)c(C)n1-c1ccccc1`, the CPE inhibition was -1.8% (inactive). Consider `C[C@@H]1CCCCO[C@H](CN(C)CC2CC2)[C@@H](C)CN([C@H](C)CO)C(=O)c2cc(NC(=O)Cc3ccccc3)ccc2O1`, for which the CPE inhibition was 13.5% (inactive).

Take `Cc1cccc(-c2ccc(C3[C@H]4CNC[C@@H]3N4S(=O)(=O)c3ccccc3F)cc2)c1` (stereo partly specified): the CPE inhibition is -1.96% (inactive) and 22.1% (active). With `Cc1noc(C)c1NC(=O)N(C)C[C@H]1OCCCC[C@@H](C)Oc2ccc(NC(=O)NC(C)C)cc2C(=O)N([C@@H](C)CO)C[C@H]1C`, the CPE inhibition is 18% (inactive). For the compound `COc1ccc(NC(=O)N(C)C[C@@H]2OCCCC[C@@H](C)Oc3ccc(NS(=O)(=O)c4ccc(Cl)cc4)cc3C(=O)N([C@H](C)CO)C[C@H]2C)cc1`, the CPE inhibition is 37.6% (active). As for `COc1ccccc1CNC(=O)C[C@@H]1C[C@@H]2c3cc(NC(=O)C4CCOCC4)ccc3O[C@@H]2[C@@H](CO)O1`, the CPE inhibition was 2.24% (inactive).

For the compound `CS(=O)(=O)N1[C@H](C#N)[C@H](c2ccccc2-c2ccc(F)cc2)[C@@H]1CO`, the CPE inhibition was 29.1% (active).

Regarding `C[C@@H]1CCCCO[C@@H](CN(C)C(=O)CCCN(C)C)[C@H](C)CN([C@@H](C)CO)C(=O)c2cc(NC(=O)Nc3ccccc3)ccc2O1`, the CPE inhibition is -0.42% (inactive). In the case of `Cc1ccccc1S(=O)(=O)N1[C@@H](c2cccc(Cl)c2)C(C(=O)OC(C)(C)C)=CC[C@H]1c1ccc(Cl)cc1`, the CPE inhibition was -8.63% (inactive).

Turning to `O=C(C[C@H]1C[C@@H]2c3cc(NC(=O)CC4CC4)ccc3O[C@@H]2[C@@H](CO)O1)NCc1cc(F)ccc1F`, the CPE inhibition is -1.05% (inactive). As to `C[C@@H]1CN([C@@H](C)CO)C(=O)c2cccc(NS(=O)(=O)c3ccc(F)cc3)c2O[C@H]1CN(C)S(=O)(=O)c1cccs1`, the CPE inhibition is -1.22% (inactive). As to `O=C(COc1ccccc1)Nc1ccc(C(=O)N2CCCC2)cc1`, the CPE inhibition was -2.25% (inactive). Next, `O=C(CN1CCC(O)(c2cccc(C(F)(F)F)c2)CC1)NCCc1ccccc1`: 24.3% (active); `CO[C@@H]1CN(C)C(=O)c2ccc(NC(=O)Nc3ccccc3)cc2OC[C@@H](C)N(C(=O)Nc2c(C)noc2C)C[C@@H]1C`: -2.63% (inactive). On to `C[C@@H]1CN([C@@H](C)CO)C(=O)c2cc(NS(C)(=O)=O)ccc2O[C@@H]1CN(C)C(=O)Nc1ccccc1`, for which the CPE inhibition is 4.47% (inactive). As for `C/C=C/c1cnc2c(c1)C(=O)N([C@H](C)CO)C[C@H](C)[C@@H](CN(C)C(=O)Nc1ccc(C(F)(F)F)cc1)O2`, the figure is -8.88% (inactive); as for `O=C(N[C@@H]1CC[C@@H](CCn2cc(-c3ccccn3)nn2)O[C@@H]1CO)c1ccccc1`, -2.85% (inactive); as for `C[C@H]1CCCCO[C@@H](CN(C)S(=O)(=O)c2cccs2)[C@@H](C)CN([C@@H](C)CO)C(=O)c2cc(NS(=O)(=O)c3ccc(Cl)cc3)ccc2O1`, -0.143% (inactive). As for `CCCNC(=O)C[C@H]1CC[C@H]2[C@@H](COC[C@H](O)CN2C(=O)Nc2c(C)noc2C)O1`, the CPE inhibition was 40.9% (active). With `CCN(CC(=O)NCc1cccs1)C(=O)c1cccc(S(=O)(=O)Nc2ccccc2OC)c1`, the CPE inhibition was 0.937% (inactive). Consider `O=C(NCc1ccccc1)C1=C[C@H](C2CC2)C[C@H](OCc2ccc(CO)cc2)O1`, for which the CPE inhibition is -16.3% (inactive) and 0.479% (inactive). Next, `CC(C)C#Cc1ccc2c(c1)O[C@@H](CN(C)Cc1ccncc1)[C@@H](C)CN([C@@H](C)CO)S2(=O)=O`: -4.86% (inactive); `COc1ccc(S(=O)(=O)N(C)C[C@@H]2Oc3c(NS(=O)(=O)c4ccccc4)cccc3C(=O)N([C@@H](C)CO)C[C@@H]2C)cc1`: -6.28% (inactive). As to `COc1ccc(NC(=O)N(C)C[C@H]2Oc3c(NC(=O)Nc4cccc5ccccc45)cccc3C(=O)N([C@H](C)CO)C[C@@H]2C)cc1`, the CPE inhibition was 15.2% (inactive). For the compound `O=C(NCc1ccccc1Cl)[C@H]1[C@H](CO)[C@H]2Cn3c(cccc3=O)[C@H]2N1C(=O)C1CCC1`, the CPE inhibition is -3.74% (inactive). Next, `Cc1noc(C)c1NC(=O)Nc1ccc2c(c1)C(=O)N([C@H](C)CO)C[C@H](C)[C@H](CN(C)Cc1ccc(-c3ccccc3)cc1)O2`: 5.27% (inactive). On to `O=C(Nc1ccc2c(c1)[C@@H]1C[C@H](CC(=O)N3CCOCC3)O[C@@H](CO)[C@@H]1O2)C1CCOCC1`, for which the CPE inhibition was 14.6% (inactive). Consider `CCOC(=O)[C@]12CCC=C1N(Cc1ccco1)C(=O)[C@H](CC(=O)N1CCSCC1)C2`, for which the CPE inhibition is -4% (inactive). For the compound `C[C@@H]1CN([C@H](C)CO)C(=O)c2cccc(NC(=O)CCCCCC(=O)Nc3ccccc3N)c2O[C@H]1CN(C)Cc1ccc(Oc2ccccc2)cc1`, the CPE inhibition was -13.3% (inactive).

With `CCCNC(=O)Nc1ccc2c(c1)OC[C@H](C)N(Cc1ccccc1)C[C@H](C)[C@H](OC)CN(C)C2=O`, the CPE inhibition is 14.2% (inactive). Take `COc1ccccc1C#Cc1ccc([C@@H]2[C@@H](CO)N(C(=O)C3CC3)[C@H]2C#N)cc1`: the CPE inhibition is 1.77% (inactive). Next, `O=C(C1CCCC1)N1CC2(C1)[C@H](c1ccccc1)[C@H](CO)N2CCC(F)(F)F`: -9.33% (inactive). With `Cc1noc(C)c1NC(=O)Nc1ccc2c(c1)C(=O)N([C@@H](C)CO)C[C@H](C)[C@H](CN(C)Cc1ccc(-c3ccccc3)cc1)O2`, the CPE inhibition was -1.16% (inactive). As for `O=C(NCCCCc1ccccc1)C1CC(c2ccc([N+](=O)[O-])cc2)=NO1` (stereo unspecified), the CPE inhibition is 15.1% (inactive). Next, `C[C@H](CO)N1C[C@H](C)[C@@H](CN(C)C)Oc2ccc(NS(=O)(=O)c3cccs3)cc2C1=O`: -7.81% (inactive); `CC(=O)N1[C@H](CO)[C@@H](c2ccc(-c3ccccc3)cc2)[C@H]1CNC(=O)C1CC1`: -7.62% (inactive); `O=C(NC(=S)Nc1ccc(S(=O)(=O)Nc2ncccn2)cc1)c1cccc(Br)c1`: -1.82% (inactive). Turning to `COCC(=O)N1CC(=O)N2[C@H](C1)[C@@H](c1ccc(C#Cc3cccc(OC)c3)cc1)[C@@H]2CO`, the CPE inhibition was -1.66% (inactive).

With `CO[C@@H]1CN(C)C(=O)c2cc(NC(=O)C3CCOCC3)ccc2OC[C@@H](C)NC[C@@H]1C`, the CPE inhibition is 23.2% (active).

With `O=C(NCc1ccncc1)c1ccc(NS(=O)(=O)c2cccc([N+](=O)[O-])c2)cc1`, the CPE inhibition was -0.812% (inactive). Next, `C[C@@H]1CN([C@H](C)CO)C(=O)c2cc(N(C)C)ccc2O[C@@H]1CN(C)S(=O)(=O)c1cn(C)cn1`: 70.9% (active); `CN(C)C(=O)[C@@H]1[C@@H](CO)[C@@H]2Cn3c(cccc3=O)[C@H]1N2C(=O)c1ccc(F)cc1`: 2.89% (inactive). In the case of `CCC(C(=O)NC(C)(C)C)n1c(-c2ccccc2)nc2ccccc21` (stereo unspecified), the CPE inhibition was -20.3% (inactive). Next, `C[C@H](CO)N1C[C@H](C)[C@H](CN(C)C(=O)Nc2ccc(F)cc2)Oc2c(NC(=O)c3cnccn3)cccc2C1=O`: 29.3% (active).

`COc1ccc(NC(=O)Nc2ccc3c(c2)C(=O)N([C@H](C)CO)C[C@@H](C)[C@H](CN(C)Cc2ccccc2)O3)cc1`: the CPE inhibition was -6.1% (inactive). As for `O=C(C[C@@H]1CC[C@@H]2[C@H](COC[C@H](O)CN2C(=O)Cc2ccccc2)O1)NC1CCC1`, the figure is 34.4% (active); as for `O=C(CN1CCOCC1)N1CCCCN2[C@H](CO)[C@H](c3ccc(-c4ccccc4)cc3)[C@@H]2C1`, 6.44% (inactive); as for `C[C@@H]1CN([C@@H](C)CO)S(=O)(=O)c2ccc(C#CC(C)(C)O)cc2O[C@H]1CN(C)C(=O)CN(C)C`, 14.1% (inactive).

As for `CN1C(=O)c2cc(NC(=O)c3cccs3)ccc2OC[C@H]2O[C@@H](CC(=O)NCC3CC3)CC[C@@H]21`, the CPE inhibition is -3.31% (inactive). Next, `CCCC(=O)Nc1ccc2c(c1)OC[C@H](C)N(C(=O)C1CCCC1)C[C@@H](C)[C@H](OC)CN(C)C2=O`: -8.69% (inactive). As for `CCc1cccc(NC(=O)O[C@H]2[C@H](OC(=O)Nc3ccccc3-c3ccccc3)[C@H](OC(=O)Nc3ccccc3-c3ccccc3)[C@@H](OC)O[C@@H]2CO)c1`, the CPE inhibition is 1.23% (inactive). Turning to `COCC(=O)N1CC2(C1)[C@@H](c1ccc(-c3cccc(F)c3)cc1)[C@@H](CO)N2C(=O)COC`, the CPE inhibition is -4.52% (inactive). As for `CCC(CO)Oc1cc(NC(=O)c2cccc(F)c2)c2ncn(C(C)C)c2c1` (stereo unspecified), the CPE inhibition was -10.5% (inactive).

Take `Nc1ccccc1-c1cn(CC(=O)Nc2ccon2)nn1`: the CPE inhibition was 15.8% (inactive).

For the compound `C[C@@H]1CN([C@H](C)CO)C(=O)c2cccc(NC(=O)Nc3cccc4ccccc34)c2O[C@@H]1CN(C)C(=O)Nc1cccc2ccccc12`, the CPE inhibition was 4.21% (inactive). For the compound `Cc1ccc2c(c1)NC(=O)[C@@]1(C)[C@@H](c3ccccc3)[C@H]3COc4ccc(Cl)cc4[C@@H]3N1C2=O`, the CPE inhibition was 82.7% (active). For `CCCN(C)C[C@H]1Oc2ncc(-c3ccccc3OC)cc2C(=O)N([C@H](C)CO)C[C@@H]1C`, the CPE inhibition was 14.5% (inactive). In the case of `Cc1ccc(S(=O)(=O)N(C)C[C@H]2OCc3ccccc3-c3ccccc3C(=O)N([C@@H](C)CO)C[C@@H]2C)cc1`, the CPE inhibition was 0.795% (inactive).

Take `CCC(=O)Nc1ccc2c(c1)OC[C@H](C)N(CC1CCOCC1)C[C@@H](C)[C@@H](OC)CN(C)C2=O`: the CPE inhibition was -4.88% (inactive).
